Measured values as given in the supplement of paper PMC7156485.
± gives the standard deviation of the averaged measurements.
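Also: TDF denotes transformed human dermal fibroblasts of mesenchymal origin.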

Each molecule was assayed on TDF (assay: cell number relative to DMSO (% of DMSO); higher = more cells (less growth inhibition / toxicity)). Details: concentration: 10 µM; 24 h.
Procedure, shortened: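 After 24 h at 37 °C with compounds at 10 µM, in triplicate, HCC1569 and TDF cells were fixed with 3.7% formaldehyde. Immunostaining used a rabbit anti-H1.0 antibody and an AlexaFluor 647 secondary, with DAPI, and six fields per well were imaged at ×10. H1.0 nuclear intensity or cell number is presented as percent of the plate control, from the median of replicates, with HCC1569 values smoothed for positional effects.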
`CC(C)NCC(O)COc1ccc(CC(N)=O)cc1` (centres undefined) [Atenolol] was tested, and the cell number was 102.
For `NCCCC(=O)O`, the cell number was 106.
`CN1CCN(c2c(F)cc3c(=O)c(C(=O)O)cn(CCF)c3c2F)CC1` [Fleroxacin] was tested, and the cell number was 87.2.
For `COC(=O)C1=COC(C)C2CN3CCc4c([nH]c5ccccc45)C3CC12` (centres undefined) [Teterahydroalstonine], the cell number was 104.
Work on `NCC1OC(OC2C(N)CC(N)C(OC3OC(CO)C(O)C(N)C3O)C2O)C(O)C(O)C1O.O=S(=O)(O)O` (centres undefined) [Kanamycin sulfate] yielded a cell number of 106.
Work on `CCCCCCCCCCCCCCCCCC(=O)NCC(COP(=O)([O-])OCC[N+](C)(C)C)OCC` (racemic) [rac-2-Ethoxy-3-octadecanamido-1-propylphosphocholine] yielded a cell number of 54.4.
With `CC1(C)SC2C(NC(=O)C(N)c3ccc(O)cc3)C(=O)N2C1C(=O)O` (centres undefined) [Amoxicillin] the cell number was 103.
`Cc1ncc(Cl)cc1NCc1ccc(C(=O)N[C@@H](CC2CCCC2)C(=O)NC2CC2)s1` gave a cell number of 96.1.
`NCC1OC(OC2C(CO)OC(OC3C(O)C(N)CC(N)C3OC3OC(CO)C(O)C(O)C3N)C2O)C(N)C(O)C1O.O=S(=O)(O)O` (centres undefined) [Paromomycin sulfate] was tested, and the cell number was 106.
In the case of `COc1ccc(CN(CCN(C)C)c2ccccn2)cc1.O=C(O)C=CC(=O)O` [Pyrilamine maleate], the cell number is reported as 104.
Work on `CC(C=CC1=C(C)CCCC1(C)C)=CC=CC(C)=CC(=O)O` [13-cis-retinoic acid] yielded a cell number of 100.
Molecule `O=C(C=Cc1ccc(O)c(O)c1)OC1CC(O)(C(=O)O)CC(O)C1O` (centres undefined) [Chlorogenic acid] has a cell number of 98.2.
`CCCCCCCCCCCCCCCC(=O)O` [Hexadecanoic acid] showed a cell number of 92.6.
With `CCCCc1oc2ccccc2c1C(=O)c1cc(I)c(OCCN(CC)CC)c(I)c1.Cl` [Amiodarone.HCl] the cell number was 105.
Work on `N=c1ccn2c(n1)OC1C(O)C(CO)OC12` (centres undefined) [Cyclocytidine] yielded a cell number of 51.7.
Molecule `CN1CCN2c3ccccc3Cc3ccccc3C2C1.Cl` (centres undefined) [Mianserin hydrochloride] has a cell number of 101.
In the case of `O=C(C=Cc1ccc(O)c(O)c1)OC(Cc1ccc(O)c(O)c1)C(=O)O` (centres undefined) [Rosmarinic acid], the cell number is reported as 101 ± 6.3.
In the case of `Cc1cc(=O)oc2cc(O)ccc12` [4-Methylumbelliferone], the cell number is reported as 103.
For `CC(=O)C(C)=O` [2,3-Butanedione], the cell number was 103.
Work on `O=C(Nc1ccc(Cl)cc1)Nc1cccc(-c2cccc(N3CCCC3)n2)c1` yielded a cell number of 87.5.
`C[n+]1ccccc1CC(=O)c1ccc(Br)cc1.[I-]` [2-[2-(4-bromophenyl)-2-oxoethyl]-1-methylpyridinium iodide] gave a cell number of 87.6.
`Fc1ccc(-c2nc3n(c2-c2ccncc2)CCS3)cc1` was tested, and the cell number was 108.
In the case of `Fc1ccc(-c2c3cccc(C(F)(F)F)c3nn2Cc2ccc(F)cc2Cl)cc1`, the cell number is reported as 95.3.
With `Cc1ccc([N+](=O)[O-])cc1S(=O)(=O)N(C)N=Cc1cnc2ccc(Br)cn12` the cell number was 11.6.
Molecule `COc1cc(OC)c(C=C2C(=O)Nc3ccccc32)c(OC)c1` has a cell number of 11.2.
`CCC1C(=O)OCC1Cc1cncn1C.Cl` (single isomer, unassigned; (+)) [(+)-Pilocarpine hydrochloride] gave a cell number of 93.1.
With `O=NN(CCCl)C(=O)NC1CCCCC1` [Lomustine] the cell number was 85.
For `NC1CCN(c2c(F)cc3c(=O)c(C(=O)O)cn(C4CC4)c3c2Cl)C1` (centres undefined) [Clinafloxacin], the cell number was 101.
Work on `CCOC(=O)[C@H](CCc1ccccc1)N[C@@H](C)C(=O)N1CCC[C@H]1C(=O)O.O=C(O)C=CC(=O)O` yielded a cell number of 99.6.
Work on `CN(C)CCC(CSc1ccccc1)Nc1ccc(S(=O)(=O)NC(=O)c2ccc(N3CCN(Cc4ccccc4-c4ccc(Cl)cc4)CC3)cc2)cc1[N+](=O)[O-]` (centres undefined) yielded a cell number of 106.
`CC[N+](C)(C)c1cccc(O)c1.[Cl-]` [Edrophonium chloride] was tested, and the cell number was 113.
`CC#CC1(O)CCC2C3CCC4=CC(=O)CCC4=C3C(c3ccc(N(C)C)cc3)CC21C` (centres undefined) [Mifepristone] showed a cell number of 111 ± 13.
`Clc1ccc(COC(Cn2ccnc2)c2ccc(Cl)cc2Cl)c(Cl)c1` (centres undefined) [Miconazole] was tested, and the cell number was 110.
`Cn1nc2c3c(cccc31)C(=O)c1ccccc1-2` [JNK Inhibitor,                    Negative Control] was tested, and the cell number was 95.3.
`O=c1cc(-c2ccccc2)oc2cc(O)ccc12` [7-Hydroxyflavone] showed a cell number of 104.
Work on `CC(=O)Oc1ccccc1C(=O)O` [Acetylsalicylic acid] yielded a cell number of 98.8.
`CN(C)C(=O)Nc1cccc(-c2ccc(N(C)C)cc2)c1` [3-(4'-(dimethylamino)-[1,1'-biphenyl]-3-yl)-1,1-dimethylurea] was tested, and the cell number was 101.
With `O=C(O)c1cc(O)ccc1O` [Gentisic acid] the cell number was 100.
Molecule `CN(CC=CC#CC(C)(C)C)Cc1cccc2ccccc12.Cl` has a cell number of 105.
